These results are taken from ChEMBL document CHEMBL1961873, “Compounds: GSK PKIS; Assays: Nanosyn kinase panel” (2012).

The target in experiment [1] is T1, Ephrin type-B receptor 2 (Homo sapiens) (UniProt P29323).
T1 sequence (whole entry): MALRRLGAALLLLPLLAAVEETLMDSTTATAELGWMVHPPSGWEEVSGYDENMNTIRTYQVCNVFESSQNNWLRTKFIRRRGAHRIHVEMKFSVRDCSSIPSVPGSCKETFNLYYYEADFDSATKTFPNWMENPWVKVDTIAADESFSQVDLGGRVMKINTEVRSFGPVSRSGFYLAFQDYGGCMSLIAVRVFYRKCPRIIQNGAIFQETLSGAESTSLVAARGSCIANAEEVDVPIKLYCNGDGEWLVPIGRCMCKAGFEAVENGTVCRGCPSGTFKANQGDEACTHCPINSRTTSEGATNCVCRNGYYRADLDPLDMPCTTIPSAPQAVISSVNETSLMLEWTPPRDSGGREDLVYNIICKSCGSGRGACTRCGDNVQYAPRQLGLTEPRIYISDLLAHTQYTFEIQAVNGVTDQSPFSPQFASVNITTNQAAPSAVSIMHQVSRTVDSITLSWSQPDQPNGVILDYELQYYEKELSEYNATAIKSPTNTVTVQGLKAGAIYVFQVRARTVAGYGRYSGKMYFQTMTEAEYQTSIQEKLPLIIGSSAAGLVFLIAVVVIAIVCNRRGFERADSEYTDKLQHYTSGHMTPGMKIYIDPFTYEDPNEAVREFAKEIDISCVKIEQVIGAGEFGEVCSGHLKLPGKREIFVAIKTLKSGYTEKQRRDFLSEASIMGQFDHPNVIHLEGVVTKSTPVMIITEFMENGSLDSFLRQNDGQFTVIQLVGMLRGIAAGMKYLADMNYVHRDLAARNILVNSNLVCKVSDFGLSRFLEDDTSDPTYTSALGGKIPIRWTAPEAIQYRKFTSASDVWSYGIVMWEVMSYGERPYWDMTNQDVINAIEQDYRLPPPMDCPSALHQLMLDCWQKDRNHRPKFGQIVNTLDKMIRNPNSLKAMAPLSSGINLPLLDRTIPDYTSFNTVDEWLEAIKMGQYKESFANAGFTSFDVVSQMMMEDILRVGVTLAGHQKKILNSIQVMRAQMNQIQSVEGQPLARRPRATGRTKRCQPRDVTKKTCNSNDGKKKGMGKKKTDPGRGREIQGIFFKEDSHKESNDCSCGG
The note with it: at 1 µM.

In experiment [2] the target is T2, Ephrin type-B receptor 3 (Homo sapiens) (UniProt P54753).
T2 sequence (whole entry): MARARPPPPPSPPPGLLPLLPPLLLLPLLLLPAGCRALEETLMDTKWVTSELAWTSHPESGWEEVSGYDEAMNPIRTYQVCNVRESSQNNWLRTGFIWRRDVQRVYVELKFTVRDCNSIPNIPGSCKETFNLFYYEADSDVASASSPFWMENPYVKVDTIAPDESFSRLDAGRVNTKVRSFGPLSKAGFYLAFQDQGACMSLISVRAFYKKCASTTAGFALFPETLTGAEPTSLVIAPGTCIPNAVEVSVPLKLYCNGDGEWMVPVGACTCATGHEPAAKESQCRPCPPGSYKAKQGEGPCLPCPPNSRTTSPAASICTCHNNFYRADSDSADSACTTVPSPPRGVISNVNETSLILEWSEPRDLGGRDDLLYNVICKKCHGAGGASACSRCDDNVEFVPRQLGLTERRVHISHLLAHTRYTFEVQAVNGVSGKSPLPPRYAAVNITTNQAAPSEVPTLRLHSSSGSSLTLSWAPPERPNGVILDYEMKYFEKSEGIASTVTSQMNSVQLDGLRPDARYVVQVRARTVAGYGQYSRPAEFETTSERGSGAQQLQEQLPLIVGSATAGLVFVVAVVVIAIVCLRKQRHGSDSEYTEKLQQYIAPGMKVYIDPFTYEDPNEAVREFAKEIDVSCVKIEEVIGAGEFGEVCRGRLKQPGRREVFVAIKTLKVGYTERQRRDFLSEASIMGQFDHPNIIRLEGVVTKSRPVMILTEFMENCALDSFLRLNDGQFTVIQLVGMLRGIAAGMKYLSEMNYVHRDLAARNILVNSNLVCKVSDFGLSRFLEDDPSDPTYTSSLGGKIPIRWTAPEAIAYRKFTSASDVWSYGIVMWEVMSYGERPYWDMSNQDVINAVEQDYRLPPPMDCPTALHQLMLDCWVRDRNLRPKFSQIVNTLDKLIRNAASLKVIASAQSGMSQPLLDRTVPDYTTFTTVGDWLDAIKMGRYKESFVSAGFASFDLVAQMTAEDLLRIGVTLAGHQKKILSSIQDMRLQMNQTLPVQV
Conditions: at 0.1 µM.

Experiment [3] addresses T2, Ephrin type-B receptor 3 (Homo sapiens). The note with it: at 1 µM.
For experiment [4], the target named is T3, Ephrin type-B receptor 4 (Homo sapiens) (UniProt P54760).
T3 sequence (whole entry): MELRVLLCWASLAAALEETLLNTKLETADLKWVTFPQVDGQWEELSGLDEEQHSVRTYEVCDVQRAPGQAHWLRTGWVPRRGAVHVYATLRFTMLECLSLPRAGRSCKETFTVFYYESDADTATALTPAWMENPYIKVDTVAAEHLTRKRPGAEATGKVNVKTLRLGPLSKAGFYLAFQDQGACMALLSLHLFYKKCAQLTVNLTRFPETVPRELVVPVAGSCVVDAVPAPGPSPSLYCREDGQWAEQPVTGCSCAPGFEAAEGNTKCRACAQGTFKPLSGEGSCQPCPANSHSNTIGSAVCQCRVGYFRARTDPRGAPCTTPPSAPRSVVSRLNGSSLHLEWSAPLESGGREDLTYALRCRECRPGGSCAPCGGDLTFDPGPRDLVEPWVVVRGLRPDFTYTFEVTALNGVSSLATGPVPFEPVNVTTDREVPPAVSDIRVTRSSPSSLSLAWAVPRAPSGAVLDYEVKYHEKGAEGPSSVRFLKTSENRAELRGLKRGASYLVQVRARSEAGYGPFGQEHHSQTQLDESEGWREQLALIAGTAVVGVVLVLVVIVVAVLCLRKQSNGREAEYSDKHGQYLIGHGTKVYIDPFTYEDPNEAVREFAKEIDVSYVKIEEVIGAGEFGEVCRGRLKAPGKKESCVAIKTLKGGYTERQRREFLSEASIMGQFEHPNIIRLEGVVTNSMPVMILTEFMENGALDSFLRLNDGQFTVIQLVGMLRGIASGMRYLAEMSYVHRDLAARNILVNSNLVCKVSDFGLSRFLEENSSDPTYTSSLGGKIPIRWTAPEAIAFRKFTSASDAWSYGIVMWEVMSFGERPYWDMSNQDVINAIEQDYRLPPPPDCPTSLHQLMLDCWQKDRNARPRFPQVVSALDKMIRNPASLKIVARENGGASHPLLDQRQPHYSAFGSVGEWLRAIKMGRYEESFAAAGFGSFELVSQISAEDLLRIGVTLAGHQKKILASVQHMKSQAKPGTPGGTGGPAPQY
The note with it: at 0.1 µM.

Experiment [5] concerns the target T3, Ephrin type-B receptor 4 (Homo sapiens). The note with it: at 1 µM.
Experiment [6] addresses Receptor tyrosine-protein kinase erbB-2 (Homo sapiens) (UniProt P04626). Conditions: at 0.1 µM.
For experiment [7] the target is unchanged. The note with it: at 1 µM.
In experiment [8] the target is Receptor tyrosine-protein kinase erbB-4 (Homo sapiens) (UniProt Q15303). Conditions: at 0.1 µM.
Chain of Receptor tyrosine-protein kinase erbB-4 (Homo sapiens) (Q15303 whole entry): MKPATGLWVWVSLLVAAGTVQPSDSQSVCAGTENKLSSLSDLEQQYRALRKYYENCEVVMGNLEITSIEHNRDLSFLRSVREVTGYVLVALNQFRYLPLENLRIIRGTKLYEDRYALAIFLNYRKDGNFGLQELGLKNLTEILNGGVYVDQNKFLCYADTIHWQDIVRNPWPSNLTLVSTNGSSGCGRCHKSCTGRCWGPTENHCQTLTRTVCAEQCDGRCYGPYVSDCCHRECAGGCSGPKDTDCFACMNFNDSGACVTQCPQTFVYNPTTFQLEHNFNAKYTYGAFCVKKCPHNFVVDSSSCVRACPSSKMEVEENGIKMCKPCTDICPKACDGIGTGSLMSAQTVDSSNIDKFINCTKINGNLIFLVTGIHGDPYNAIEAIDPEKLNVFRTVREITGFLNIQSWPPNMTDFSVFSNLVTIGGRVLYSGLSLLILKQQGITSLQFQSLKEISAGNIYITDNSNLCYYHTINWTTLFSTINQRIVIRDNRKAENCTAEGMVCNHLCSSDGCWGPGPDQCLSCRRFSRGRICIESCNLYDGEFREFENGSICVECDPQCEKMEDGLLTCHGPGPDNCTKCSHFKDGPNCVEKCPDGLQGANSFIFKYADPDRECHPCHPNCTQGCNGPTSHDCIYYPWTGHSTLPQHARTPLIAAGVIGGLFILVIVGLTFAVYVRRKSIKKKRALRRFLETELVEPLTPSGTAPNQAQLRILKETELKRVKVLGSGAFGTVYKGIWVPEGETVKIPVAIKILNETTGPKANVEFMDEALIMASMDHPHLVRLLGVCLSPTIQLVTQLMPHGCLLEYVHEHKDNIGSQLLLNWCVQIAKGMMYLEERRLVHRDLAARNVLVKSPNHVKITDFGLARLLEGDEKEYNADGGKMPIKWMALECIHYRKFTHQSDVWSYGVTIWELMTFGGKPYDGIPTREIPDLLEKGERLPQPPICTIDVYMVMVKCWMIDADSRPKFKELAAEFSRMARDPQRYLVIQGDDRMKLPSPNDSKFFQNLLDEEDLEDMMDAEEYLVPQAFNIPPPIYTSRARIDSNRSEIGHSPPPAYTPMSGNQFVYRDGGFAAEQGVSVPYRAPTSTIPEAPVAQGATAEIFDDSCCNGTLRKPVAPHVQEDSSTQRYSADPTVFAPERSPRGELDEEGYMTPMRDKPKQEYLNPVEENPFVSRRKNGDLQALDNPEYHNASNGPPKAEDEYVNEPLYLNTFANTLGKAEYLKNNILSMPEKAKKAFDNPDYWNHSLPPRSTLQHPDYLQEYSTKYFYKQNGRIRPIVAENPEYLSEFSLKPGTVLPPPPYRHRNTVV
The target is the same in experiment [9]. The note with it: at 1 µM.
Experiment [10] concerns the target Tyrosine-protein kinase Fer (Homo sapiens) (UniProt P16591). Conditions: at 0.1 µM.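 Further: reported figures are averaged percent inhibition of FER.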

Chain of Receptor tyrosine-protein kinase erbB-2 (Homo sapiens) (P04626 whole entry): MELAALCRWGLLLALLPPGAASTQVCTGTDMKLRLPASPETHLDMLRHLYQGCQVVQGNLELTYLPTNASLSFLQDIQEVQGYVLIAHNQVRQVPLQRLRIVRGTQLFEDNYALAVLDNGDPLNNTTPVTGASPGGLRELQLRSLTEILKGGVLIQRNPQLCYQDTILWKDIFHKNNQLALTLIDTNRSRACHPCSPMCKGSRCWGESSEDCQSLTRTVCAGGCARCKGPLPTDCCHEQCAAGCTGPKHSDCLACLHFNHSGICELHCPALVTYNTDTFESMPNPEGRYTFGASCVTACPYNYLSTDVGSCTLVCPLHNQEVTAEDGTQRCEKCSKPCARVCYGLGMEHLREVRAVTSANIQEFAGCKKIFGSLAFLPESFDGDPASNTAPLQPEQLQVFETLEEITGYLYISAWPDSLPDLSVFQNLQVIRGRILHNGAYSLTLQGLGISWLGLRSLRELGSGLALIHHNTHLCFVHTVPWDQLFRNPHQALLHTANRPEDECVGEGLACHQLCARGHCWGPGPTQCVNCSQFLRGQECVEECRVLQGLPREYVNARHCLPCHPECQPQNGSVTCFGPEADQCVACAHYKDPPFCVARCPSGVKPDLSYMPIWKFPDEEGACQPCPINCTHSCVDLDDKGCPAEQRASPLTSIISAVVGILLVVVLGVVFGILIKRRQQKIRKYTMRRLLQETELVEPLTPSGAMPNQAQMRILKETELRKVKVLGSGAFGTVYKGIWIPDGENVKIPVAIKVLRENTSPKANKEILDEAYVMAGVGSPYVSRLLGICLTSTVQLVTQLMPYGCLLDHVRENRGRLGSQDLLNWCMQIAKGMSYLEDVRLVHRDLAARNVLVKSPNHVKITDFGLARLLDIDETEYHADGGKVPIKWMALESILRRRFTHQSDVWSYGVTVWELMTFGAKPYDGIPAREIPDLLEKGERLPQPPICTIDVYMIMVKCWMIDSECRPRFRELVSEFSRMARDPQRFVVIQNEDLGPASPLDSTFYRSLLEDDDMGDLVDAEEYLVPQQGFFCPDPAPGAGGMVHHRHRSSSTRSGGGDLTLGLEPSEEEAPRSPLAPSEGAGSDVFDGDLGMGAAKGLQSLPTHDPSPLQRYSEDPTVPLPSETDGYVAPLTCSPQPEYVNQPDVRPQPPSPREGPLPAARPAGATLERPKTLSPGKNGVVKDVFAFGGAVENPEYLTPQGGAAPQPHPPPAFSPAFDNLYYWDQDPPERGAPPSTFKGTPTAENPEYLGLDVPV
Chain of Tyrosine-protein kinase Fer (Homo sapiens) (P16591 whole entry, looked up): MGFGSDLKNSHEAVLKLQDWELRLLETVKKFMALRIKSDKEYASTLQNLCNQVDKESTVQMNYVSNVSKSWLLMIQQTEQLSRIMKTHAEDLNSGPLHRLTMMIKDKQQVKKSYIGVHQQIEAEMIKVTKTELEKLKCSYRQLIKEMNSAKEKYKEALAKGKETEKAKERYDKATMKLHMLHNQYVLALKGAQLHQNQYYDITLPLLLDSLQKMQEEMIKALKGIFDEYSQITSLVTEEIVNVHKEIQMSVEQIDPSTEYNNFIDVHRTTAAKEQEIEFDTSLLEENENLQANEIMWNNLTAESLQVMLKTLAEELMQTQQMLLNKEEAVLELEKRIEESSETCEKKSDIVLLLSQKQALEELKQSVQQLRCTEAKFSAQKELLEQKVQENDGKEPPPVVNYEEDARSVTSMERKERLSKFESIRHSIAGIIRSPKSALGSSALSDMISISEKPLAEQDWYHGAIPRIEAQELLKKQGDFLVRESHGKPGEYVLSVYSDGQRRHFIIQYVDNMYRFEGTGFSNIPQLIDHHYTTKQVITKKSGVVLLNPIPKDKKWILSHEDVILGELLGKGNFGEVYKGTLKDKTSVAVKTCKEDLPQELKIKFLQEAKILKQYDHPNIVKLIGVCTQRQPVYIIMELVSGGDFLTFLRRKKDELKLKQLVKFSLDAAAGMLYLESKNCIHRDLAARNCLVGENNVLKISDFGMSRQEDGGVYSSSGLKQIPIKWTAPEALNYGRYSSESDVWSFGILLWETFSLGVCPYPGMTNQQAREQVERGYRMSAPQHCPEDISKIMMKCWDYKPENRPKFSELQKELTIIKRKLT

Broadly, the inhibition is the drop in the measured response relative to a control, in per cent. With `Cn1c(-c2nonc2N)nc2cnccc21`, the inhibition in [1] was 3.92%; in [2], 3.54%; in experiment [3], 4.62%; in experiment [4], 2.84%; in experiment [5], 2%; in [6] it was 4.78%. The inhibition in [7] worked out at 3.42%; in experiment [8], 14.9%; in experiment [9], 17.3%; in experiment [10], 3.92%.
Take `c1cnn2ncc(-c3ccnc(NCCCN4CCOCC4)n3)c2c1`: the inhibition was 9.04% in experiment [1]; 6.96% in experiment [2]; 3.37% in experiment [3]; 1.21% in experiment [4]; 1.07% in experiment [5]; 1.75% in experiment [6]. Further, the inhibition in [7] was -0.02%; in experiment [8], 8.02%; in experiment [9], 8.49%; in experiment [10] it was 0.82%.
With `COc1cccc(Nc2nccc(-c3cnn4ncccc34)n2)c1`, the inhibition is 36% in experiment [1]; 1.65% in experiment [2]; -3.88% in [3]; 2.75% in experiment [4]; 16.1% in [5]; -0.16% in experiment [6]. Moreover, the inhibition in experiment [7] came to 1.64%; in [8], 8.21%; in experiment [9], 3.05%; in experiment [10], 9.45%.
For the compound `CN(C)CCNC(=O)Nc1ccc(N(C)c2ccnc(Nc3ccc(CS(C)(=O)=O)cc3)n2)cc1`, the inhibition in experiment [1] was determined as 15.1%; in experiment [2], 5.05%; in experiment [3], 1.99%; in [4] it was 2.45%; in experiment [5] it was 3.65%; in experiment [6], 0.75%. In addition, the inhibition in [7] is -0.72%; in experiment [8], 8.93%; in experiment [9], 9.37%; in experiment [10] it was 4.17%.
For `COc1cc(N2CCN(C(C)C)CC2)ccc1Nc1nc(Nc2cccc3ncccc23)c2cc[nH]c2n1`, the inhibition in experiment [1] was 2.09%; in [2] it was 1.16%; in experiment [3], 0.4%; in experiment [4] it was 0.17%; in [5], 0.88%; in experiment [6], -0.99%. The inhibition in [7] is 2.24%; in experiment [8], -0.3%; in [9], 5.51%; in experiment [10], 7.7%.
On to `CN1CCC(n2cnc(-c3ccc(F)cc3)c2-c2ccnc(NCCO)n2)CC1`, for which the inhibition came to 10.7% in [1]; 4.67% in experiment [2]; 2% in [3]; 1.85% in [4]; 8.07% in experiment [5]; 0.93% in experiment [6]. The inhibition in experiment [7] worked out at 6.66%; in experiment [8], 9.26%; in [9], 12.3%; in [10] it was 7.03%.
With `CS(=O)(=O)Nc1ccc(-c2ccc3c(NC(=O)C4CC4)n[nH]c3c2)cc1`, the inhibition was 11.6% in experiment [1]; 4.92% in experiment [2]; 4.97% in experiment [3]; 2.13% in experiment [4]; 4.33% in [5]; -0.58% in [6]. For the same compound, the inhibition in experiment [7] is -2.83%; in experiment [8], -5.65%; in [9], 9.99%; in experiment [10], 9.81%.
For `CCS(=O)(=O)c1ccc(OC)c(Nc2ncc(-c3cccc(F)c3)o2)c1`, the inhibition in experiment [1] amounted to 45.9%; in experiment [2], 3.05%; in experiment [3], 6.76%; in experiment [4] it was 5.59%; in experiment [5], 31.7%; in experiment [6], 38.7%. In addition, the inhibition in experiment [7] came out at 5.62%; in [8], 9.46%; in experiment [9], 17.8%; in experiment [10], 2.32%.
